This is an account of results in a collection of fitness landscapes (doi:10.1016/j.celrep.2020.107928).

Over roughly 81,000 sequences, “one-hybrid fitness for binding parS DNA” has its median near -0.17; the highest 2% begin near 0.51. The full list was thinned out, with the highest values kept by preference.

First the molecules themselves.
B1: Caulobacter ParB omega fusion; a variant is named by its letters at X, in order, B8GW30 (parent)
chain: MESVVVGEPGMSEGRRGLGRGLSALLGEVDAAPAQAPGEQLGGSREAPIEILQRNPDQPRRTFREEDLEDLSNSIREKGVLQPILVRPSPDTAGEYQIVAGERAWRAAQRAGLKTVPIMVRELDDLAVLEIGIIENVQRADLNVLEEALSYKVLMEKFERTQENIAQTIGKSXSHVANXMRLLXLPDEVQSYLVSGELTAXHARAIAAAADPVALAKQIIEGGLSVRETEALARKAPNLSAGKSKGGRPPRVKDTDTQALESDLSSVLGLDVSIDHRGSTGTLTITYATLEQLDDLCNRLTRGI

The variants in this test derive from B1. The experiment in a line: one-hybrid fitness for binding parS DNA (scaled: cognate 1, non-cognate 0); higher = stronger binding. The conditions noted are these: with parS DNA site. The method in brief: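 Pre- and post-selection plasmids were Illumina-sequenced, three replicate libraries were pooled, and any variant with under 10 reads was removed. The libraries were Caulobacter ParB with four specificity codons randomised, selected in E. coli USO through a HIS3 reporter whose site is 19 bp from the promoter. Cells grew 48 hours at 37°C on M9 without histidine, with 0.1 mM IPTG and 5 mM 3-AT. Fitness is the log change in variant-to-wild-type read ratio, rescaled against cognate and non-cognate.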
Regarding PKQP, the “one-hybrid fitness for binding parS DNA” value is ≤ 0.2. Next, RNFD: ≤ 0.2; RNAS: 0.914; RNFN: 0.256. On to RNFS, for which the “one-hybrid fitness for binding parS DNA” value came to 0.719.

Turning to RNAD, the “one-hybrid fitness for binding parS DNA” value was ≤ 0.2. Next, RNAH: ≤ 0.2; KHDT: ≤ 0.2; WNNG: ≤ 0.2. Next, RVFT: 0.917. The same measure for RVAR: ≤ 0.2. Turning to RVAT, the “one-hybrid fitness for binding parS DNA” value was 0.916. In the case of RVAF, the “one-hybrid fitness for binding parS DNA” value is 0.259.

As to RVFY, the “one-hybrid fitness for binding parS DNA” value was found to be 0.464. Next, RVFM: 0.363. Next, SPGM: ≤ 0.2; RMRH: 0.261. Next, RMYK: ≤ 0.2; RMCF: 0.217. Take RMSN: the “one-hybrid fitness for binding parS DNA” value came out at 0.449. The same measure for RMRD: ≤ 0.2; for RMYF: 0.289; for RMRC: 0.867. As for RMYC, the “one-hybrid fitness for binding parS DNA” value came out at 1.01. Next, RMCC: 0.985; RMSC: 0.956; RMCR: ≤ 0.2.

For the variant RMSP, the “one-hybrid fitness for binding parS DNA” value was determined as 0.204. Turning to LSPY, the “one-hybrid fitness for binding parS DNA” value is ≤ 0.2. The same measure for LVGR: ≤ 0.2; for GTAK: ≤ 0.2.

Regarding ELGD, the “one-hybrid fitness for binding parS DNA” value was ≤ 0.2. Regarding QSMI, the “one-hybrid fitness for binding parS DNA” value was ≤ 0.2. In the case of EQMT, the “one-hybrid fitness for binding parS DNA” value was ≤ 0.2.

Consider IWTC, for which the “one-hybrid fitness for binding parS DNA” value is ≤ 0.2. The same measure for GPTP: ≤ 0.2; for PHIN: ≤ 0.2. The same measure for LTQT: ≤ 0.2; for RDMK: ≤ 0.2; for TFCT: ≤ 0.2. Next, RMLL: ≤ 0.2. Consider RMLC, for which the “one-hybrid fitness for binding parS DNA” value worked out at 0.983. The same measure for RMLR: ≤ 0.2. Next, THQL: ≤ 0.2; DMYA: ≤ 0.2. RMRA: the “one-hybrid fitness for binding parS DNA” value came out at 0.765. Next, RMEA: 0.495; RMYA: 0.651. The same measure for NMRA: ≤ 0.2. The same measure for QQDP: ≤ 0.2. As for GWES, the “one-hybrid fitness for binding parS DNA” value is ≤ 0.2.

For RPIG, the “one-hybrid fitness for binding parS DNA” value was ≤ 0.2. For RCIG, the “one-hybrid fitness for binding parS DNA” value was 0.955. The same measure for RDIG: ≤ 0.2; for RSPG: 0.507.

As to REIG, the “one-hybrid fitness for binding parS DNA” value was ≤ 0.2. Next, RSIG: 0.822; PLWA: ≤ 0.2.

For FGAE, the “one-hybrid fitness for binding parS DNA” value was ≤ 0.2.

As for KGTY, the “one-hybrid fitness for binding parS DNA” value is ≤ 0.2.

For VTTC, the “one-hybrid fitness for binding parS DNA” value was ≤ 0.2. Next, MCDS: ≤ 0.2; TPPY: ≤ 0.2. Next, HNSC: ≤ 0.2; RMYQ: 0.205. The same measure for RMYG: 1.03. On to RMDN, for which the “one-hybrid fitness for binding parS DNA” value was found to be 0.375.

Turning to RMHM, the “one-hybrid fitness for binding parS DNA” value came out at 0.374. Next, RMGG: 0.993; RMDG: 0.917; RMDH: ≤ 0.2. On to RMYR, for which the “one-hybrid fitness for binding parS DNA” value was found to be 0.225. Turning to RMGN, the “one-hybrid fitness for binding parS DNA” value is 0.453.

Turning to RMHG, the “one-hybrid fitness for binding parS DNA” value turned out to be 1.01.

RMGH: the “one-hybrid fitness for binding parS DNA” value is ≤ 0.2.

RMHF: the “one-hybrid fitness for binding parS DNA” value is 0.269. The same measure for SGDY: ≤ 0.2; for SKDT: ≤ 0.2. Next, VGNC: ≤ 0.2. In the case of RNAF, the “one-hybrid fitness for binding parS DNA” value was ≤ 0.2. Next, FYKS: ≤ 0.2. Next, RLMI: ≤ 0.2.

SYAC: the “one-hybrid fitness for binding parS DNA” value was ≤ 0.2.

QDNF: the “one-hybrid fitness for binding parS DNA” value was ≤ 0.2. With CRIC, the “one-hybrid fitness for binding parS DNA” value is ≤ 0.2. In the case of DYAR, the “one-hybrid fitness for binding parS DNA” value is ≤ 0.2. Take QGFS: the “one-hybrid fitness for binding parS DNA” value is ≤ 0.2. Next, TIDG: ≤ 0.2; QNGG: ≤ 0.2; NVIK: ≤ 0.2. Next, RMNG: 0.999.

As for RMRL, the “one-hybrid fitness for binding parS DNA” value is ≤ 0.2. The same measure for RMNM: 0.351; for RMRG: 0.962; for RMRF: 0.368. The same measure for RMNR: ≤ 0.2; for PVDG: ≤ 0.2; for TFGE: ≤ 0.2. Take DQLH: the “one-hybrid fitness for binding parS DNA” value is ≤ 0.2. For HHQA, the “one-hybrid fitness for binding parS DNA” value was ≤ 0.2. The same measure for RSVN: 0.342; for RSVP: ≤ 0.2. The same measure for RCVH: ≤ 0.2. The same measure for RCVS: 1.02. As to RSVS, the “one-hybrid fitness for binding parS DNA” value is 0.946. Take RPVS: the “one-hybrid fitness for binding parS DNA” value was ≤ 0.2. Next, RDPY: ≤ 0.2. The same measure for NTKG: ≤ 0.2; for RMDK: ≤ 0.2. The same measure for RMNC: 0.969. In the case of RMNN, the “one-hybrid fitness for binding parS DNA” value was 0.467.

Turning to RMNE, the “one-hybrid fitness for binding parS DNA” value is ≤ 0.2. The same measure for RMDC: 0.889.

For the variant RMDM, the “one-hybrid fitness for binding parS DNA” value is 0.302. The same measure for KILI: ≤ 0.2; for PNVW: ≤ 0.2. Next, STNR: ≤ 0.2. On to QRCN, for which the “one-hybrid fitness for binding parS DNA” value is ≤ 0.2. The same measure for RTKK: ≤ 0.2; for RTKC: 0.813; for DTKC: ≤ 0.2. The same measure for RTVC: 0.929; for RTVR: ≤ 0.2; for TIRR: ≤ 0.2.

For RNYV, the “one-hybrid fitness for binding parS DNA” value is ≤ 0.2. The same measure for LASP: ≤ 0.2; for DNAR: ≤ 0.2. Next, QMYE: ≤ 0.2. Next, DIAA: ≤ 0.2; NIAA: ≤ 0.2.

For the variant RIFA, the “one-hybrid fitness for binding parS DNA” value was determined as 0.529. As to RIAA, the “one-hybrid fitness for binding parS DNA” value was found to be 0.62. For PPGC, the “one-hybrid fitness for binding parS DNA” value is ≤ 0.2. The same measure for WPHF: ≤ 0.2; for EGPL: ≤ 0.2. Next, RVDP: ≤ 0.2. The same measure for RVND: ≤ 0.2; for RVNS: 0.915; for RVDN: 0.371. In the case of RVNN, the “one-hybrid fitness for binding parS DNA” value came out at 0.416. On to RVDS, for which the “one-hybrid fitness for binding parS DNA” value was found to be 0.974. The same measure for NYLV: ≤ 0.2; for NSCK: ≤ 0.2. The same measure for IGDM: ≤ 0.2; for LLDM: ≤ 0.2.

With RKNA, the “one-hybrid fitness for binding parS DNA” value stood at 0.834. Next, NKNA: ≤ 0.2; RKDA: 0.536; TAPI: ≤ 0.2. IGRG: the “one-hybrid fitness for binding parS DNA” value is ≤ 0.2. The same measure for CPMT: ≤ 0.2; for RTKY: 0.89; for RIVY: 0.469.
